# For some assays here: Measured potencies and affinities stand elsewhere.
# Assays:
# Parameters in all cases: scale not given: direction of the effect not stated beside the values
# [1] = target: Protein translocase subunit SecA (Escherichia coli (strain K12)) (UniProt P10408); test: Assay to Identify E. coli SecA ATPase Inhibitors; type: functional; details: 30 µM
# [2] = target: T1, Ubiquitin-activating enzyme e1, putative (Leishmania donovani (strain BPK282A1)) (UniProt E9BSI1); test: Leishmania donovani Ubiquitin Activating Enzyme (LdE1); type: functional; details: 30 µM
# T1 sequence (whole entry): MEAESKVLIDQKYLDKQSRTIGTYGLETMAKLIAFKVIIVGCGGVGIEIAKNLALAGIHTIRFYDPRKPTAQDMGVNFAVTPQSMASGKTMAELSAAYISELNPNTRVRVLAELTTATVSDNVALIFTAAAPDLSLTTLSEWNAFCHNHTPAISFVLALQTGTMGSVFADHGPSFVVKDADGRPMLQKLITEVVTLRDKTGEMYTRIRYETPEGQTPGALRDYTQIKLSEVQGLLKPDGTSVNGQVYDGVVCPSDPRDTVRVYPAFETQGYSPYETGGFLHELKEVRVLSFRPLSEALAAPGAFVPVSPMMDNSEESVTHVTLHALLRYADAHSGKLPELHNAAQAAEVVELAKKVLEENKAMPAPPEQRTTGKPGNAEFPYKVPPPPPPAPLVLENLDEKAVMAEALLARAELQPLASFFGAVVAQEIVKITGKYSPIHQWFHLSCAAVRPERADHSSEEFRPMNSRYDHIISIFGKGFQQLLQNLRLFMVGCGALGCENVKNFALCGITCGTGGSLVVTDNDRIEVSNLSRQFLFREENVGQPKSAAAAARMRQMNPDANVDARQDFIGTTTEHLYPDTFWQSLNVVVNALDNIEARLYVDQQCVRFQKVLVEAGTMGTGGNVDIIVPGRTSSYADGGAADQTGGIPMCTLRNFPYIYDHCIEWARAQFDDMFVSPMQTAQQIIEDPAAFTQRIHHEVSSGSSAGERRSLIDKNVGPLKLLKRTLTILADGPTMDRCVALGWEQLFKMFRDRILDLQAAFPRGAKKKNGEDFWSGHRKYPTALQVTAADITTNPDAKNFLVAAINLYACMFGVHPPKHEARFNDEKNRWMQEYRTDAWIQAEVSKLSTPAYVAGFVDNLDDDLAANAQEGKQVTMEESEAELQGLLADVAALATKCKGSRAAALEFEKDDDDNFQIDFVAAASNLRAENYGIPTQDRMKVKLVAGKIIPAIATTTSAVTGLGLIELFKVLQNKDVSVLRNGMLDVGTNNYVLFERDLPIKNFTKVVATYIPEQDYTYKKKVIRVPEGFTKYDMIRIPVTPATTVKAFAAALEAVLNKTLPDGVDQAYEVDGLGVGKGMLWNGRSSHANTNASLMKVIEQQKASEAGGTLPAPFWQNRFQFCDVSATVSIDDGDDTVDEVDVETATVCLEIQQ
# [3] = target: AMP-activated protein kinase, AMPK (Homo sapiens) (UniProt P54646+O43741+P54619+Q9UGJ0+Q9Y478+Q13131+Q9UGI9); test: AMP-dependent Kinase enzyme assay. An in vitro enzyme assay that detects ADP turnover that is directly proportional to AMPK activity. This uses naive AMPK that is activated during the assay with MK-8722; type: functional; details: 30 µM
# [4] = target: Sialic acid-binding Ig-like lectin 9 (Homo sapiens) (UniProt Q9Y336); test: Hs-Siglec9 ALPHAscreen SOP 20170721; details: 10 µM
# Trypanosoma cruzi = test: Trypanosoma cruzi phosphomannomutase and mannose-1-phosphate guanylyltransferase assay; type: functional; details: 10 µM
# [5] = target: T2, Arginase-2, mitochondrial (Homo sapiens) (UniProt P78540); test: in vitro enzyme assay to detect the production of urea directly proportional to the activity of Arginase II; type: functional; details: 33.3 µM; note: in the data most compounds retested in dose-response had high values
# T2 sequence (whole entry): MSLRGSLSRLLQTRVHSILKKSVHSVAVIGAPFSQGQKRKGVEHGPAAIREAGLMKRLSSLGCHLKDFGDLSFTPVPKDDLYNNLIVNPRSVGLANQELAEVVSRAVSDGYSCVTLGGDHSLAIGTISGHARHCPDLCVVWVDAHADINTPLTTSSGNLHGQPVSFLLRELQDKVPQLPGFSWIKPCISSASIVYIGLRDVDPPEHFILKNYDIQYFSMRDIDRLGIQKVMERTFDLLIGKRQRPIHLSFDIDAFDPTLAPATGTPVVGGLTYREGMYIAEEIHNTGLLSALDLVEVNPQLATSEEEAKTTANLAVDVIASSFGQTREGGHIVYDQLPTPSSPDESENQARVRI
# [6] = target: T3, Proteasome subunit beta (Trypanosoma cruzi) (UniProt O96673); test: Trypanosoma cruzi proteasome chymotrypsin-like activity (TcProtChymo) assay.; note: in the data most compounds retested in dose-response had high values; type: functional; details: 9.37 µM
# T3 sequence (whole entry): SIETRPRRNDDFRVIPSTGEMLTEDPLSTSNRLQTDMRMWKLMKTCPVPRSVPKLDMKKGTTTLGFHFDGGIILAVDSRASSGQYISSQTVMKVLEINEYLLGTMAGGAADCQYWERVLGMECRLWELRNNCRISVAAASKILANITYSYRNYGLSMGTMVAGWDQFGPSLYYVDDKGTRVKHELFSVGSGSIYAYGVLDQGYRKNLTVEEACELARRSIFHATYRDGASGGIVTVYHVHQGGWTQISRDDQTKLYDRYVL
# Homo sapiens = organism: Homo sapiens; test: To identify inhibition of the IFN signalling (Jak-Stat) pathway via expression of an eGFP reporter gene under the control of an IFN-stimulated response element (ISRE) containing MxA promoter.; type: functional; details: 30 µM
# [7] = target: T4, Tyrosyl-tRNA synthetase, putative (Trypanosoma cruzi (strain CL Brener)) (UniProt Q4DSP6); test: Trypanosoma cruzi tyrosyl tRNA synthetase (TcYRS) _High Tyrosine SOP; type: functional; details: 30 µM; note: in the data most compounds retested in dose-response had high values
# T4 sequence (whole entry): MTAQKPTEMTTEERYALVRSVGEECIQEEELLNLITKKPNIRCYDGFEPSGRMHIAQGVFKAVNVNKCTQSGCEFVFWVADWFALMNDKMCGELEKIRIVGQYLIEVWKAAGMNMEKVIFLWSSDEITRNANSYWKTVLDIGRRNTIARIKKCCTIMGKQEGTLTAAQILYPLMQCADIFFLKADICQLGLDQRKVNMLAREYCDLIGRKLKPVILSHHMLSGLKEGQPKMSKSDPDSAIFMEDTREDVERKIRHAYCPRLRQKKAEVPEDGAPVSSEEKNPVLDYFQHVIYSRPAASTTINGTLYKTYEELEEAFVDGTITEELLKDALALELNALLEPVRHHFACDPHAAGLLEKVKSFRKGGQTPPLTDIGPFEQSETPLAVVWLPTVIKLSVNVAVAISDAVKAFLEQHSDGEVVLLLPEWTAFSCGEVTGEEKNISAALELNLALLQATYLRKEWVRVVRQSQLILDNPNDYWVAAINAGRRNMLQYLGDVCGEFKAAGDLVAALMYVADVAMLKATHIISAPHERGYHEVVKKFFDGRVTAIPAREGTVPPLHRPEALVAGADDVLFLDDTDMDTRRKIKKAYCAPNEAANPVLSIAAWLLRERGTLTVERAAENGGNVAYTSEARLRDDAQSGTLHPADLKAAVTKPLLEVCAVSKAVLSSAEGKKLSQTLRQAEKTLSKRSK
# [8] = target: T4, Tyrosyl-tRNA synthetase, putative (Trypanosoma cruzi (strain CL Brener)); test: Trypanosoma cruzi tyrosyl tRNA synthetase (TcYRS) SOP; type: functional; details: 30 µM
# [9] = target: Chromo domain-containing protein 1 (Saccharomyces cerevisiae (strain ATCC 204508 / S288c) (Baker's yeast)) (UniProt P32657); test: ScCHD-1 Enzyme Inhibition Assay; type: functional; details: 30 µM; note: in the data most compounds retested in dose-response had high values
# Sequence of Chromo domain-containing protein 1 (Saccharomyces cerevisiae (strain ATCC 204508 / S288c) (Baker's yeast)) (P32657 whole entry, the tested form may be a part): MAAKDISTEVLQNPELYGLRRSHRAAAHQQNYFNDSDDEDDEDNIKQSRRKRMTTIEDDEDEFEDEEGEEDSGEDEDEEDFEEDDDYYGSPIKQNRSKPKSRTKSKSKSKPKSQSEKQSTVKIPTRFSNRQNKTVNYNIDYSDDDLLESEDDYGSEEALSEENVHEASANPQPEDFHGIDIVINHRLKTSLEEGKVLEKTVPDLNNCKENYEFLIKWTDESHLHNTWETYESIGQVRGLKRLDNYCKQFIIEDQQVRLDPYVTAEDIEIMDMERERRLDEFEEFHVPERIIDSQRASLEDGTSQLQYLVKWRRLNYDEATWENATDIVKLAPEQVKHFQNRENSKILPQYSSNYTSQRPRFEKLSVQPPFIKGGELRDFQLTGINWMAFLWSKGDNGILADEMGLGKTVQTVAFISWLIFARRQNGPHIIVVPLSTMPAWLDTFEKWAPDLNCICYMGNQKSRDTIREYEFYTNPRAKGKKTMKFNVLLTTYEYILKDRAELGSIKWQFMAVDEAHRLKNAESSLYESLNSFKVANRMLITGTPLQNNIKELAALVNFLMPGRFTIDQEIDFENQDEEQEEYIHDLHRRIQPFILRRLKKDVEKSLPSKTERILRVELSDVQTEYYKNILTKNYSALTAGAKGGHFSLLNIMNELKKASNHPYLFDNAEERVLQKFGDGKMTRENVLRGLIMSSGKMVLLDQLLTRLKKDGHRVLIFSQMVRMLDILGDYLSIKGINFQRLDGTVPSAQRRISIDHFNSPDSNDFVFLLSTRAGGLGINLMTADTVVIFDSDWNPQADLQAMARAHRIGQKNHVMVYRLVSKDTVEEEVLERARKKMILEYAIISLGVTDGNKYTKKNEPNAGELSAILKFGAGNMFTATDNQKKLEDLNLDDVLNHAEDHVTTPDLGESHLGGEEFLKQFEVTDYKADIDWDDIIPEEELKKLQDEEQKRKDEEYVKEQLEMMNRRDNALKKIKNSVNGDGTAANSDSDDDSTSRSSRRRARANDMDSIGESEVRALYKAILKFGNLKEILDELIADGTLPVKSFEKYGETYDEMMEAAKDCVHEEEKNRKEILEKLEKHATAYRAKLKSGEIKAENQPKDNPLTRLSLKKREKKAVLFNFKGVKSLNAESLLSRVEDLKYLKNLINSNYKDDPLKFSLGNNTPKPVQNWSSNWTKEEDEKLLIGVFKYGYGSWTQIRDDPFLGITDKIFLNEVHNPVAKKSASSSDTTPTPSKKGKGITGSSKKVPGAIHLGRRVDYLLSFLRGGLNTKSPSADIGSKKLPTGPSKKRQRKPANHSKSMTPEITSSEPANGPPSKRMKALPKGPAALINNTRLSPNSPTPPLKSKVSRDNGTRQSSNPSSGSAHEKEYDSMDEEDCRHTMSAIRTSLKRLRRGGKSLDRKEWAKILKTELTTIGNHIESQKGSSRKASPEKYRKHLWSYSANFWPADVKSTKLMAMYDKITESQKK
# Sequence of Sialic acid-binding Ig-like lectin 9 (Homo sapiens) (Q9Y336 whole entry): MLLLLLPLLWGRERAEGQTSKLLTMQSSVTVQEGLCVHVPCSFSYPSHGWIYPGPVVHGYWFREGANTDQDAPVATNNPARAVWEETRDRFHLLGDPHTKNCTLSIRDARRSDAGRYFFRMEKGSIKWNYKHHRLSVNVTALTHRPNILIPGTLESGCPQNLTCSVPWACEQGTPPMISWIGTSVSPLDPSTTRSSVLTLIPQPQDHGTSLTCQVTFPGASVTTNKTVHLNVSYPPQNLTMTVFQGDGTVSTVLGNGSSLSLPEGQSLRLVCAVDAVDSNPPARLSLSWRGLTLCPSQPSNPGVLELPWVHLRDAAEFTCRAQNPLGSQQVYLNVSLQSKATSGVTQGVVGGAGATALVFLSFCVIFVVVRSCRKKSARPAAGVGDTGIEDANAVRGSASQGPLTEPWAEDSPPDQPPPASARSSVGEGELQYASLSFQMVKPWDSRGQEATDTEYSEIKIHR
# Sequence of Protein translocase subunit SecA (Escherichia coli (strain K12)) (P10408 whole entry): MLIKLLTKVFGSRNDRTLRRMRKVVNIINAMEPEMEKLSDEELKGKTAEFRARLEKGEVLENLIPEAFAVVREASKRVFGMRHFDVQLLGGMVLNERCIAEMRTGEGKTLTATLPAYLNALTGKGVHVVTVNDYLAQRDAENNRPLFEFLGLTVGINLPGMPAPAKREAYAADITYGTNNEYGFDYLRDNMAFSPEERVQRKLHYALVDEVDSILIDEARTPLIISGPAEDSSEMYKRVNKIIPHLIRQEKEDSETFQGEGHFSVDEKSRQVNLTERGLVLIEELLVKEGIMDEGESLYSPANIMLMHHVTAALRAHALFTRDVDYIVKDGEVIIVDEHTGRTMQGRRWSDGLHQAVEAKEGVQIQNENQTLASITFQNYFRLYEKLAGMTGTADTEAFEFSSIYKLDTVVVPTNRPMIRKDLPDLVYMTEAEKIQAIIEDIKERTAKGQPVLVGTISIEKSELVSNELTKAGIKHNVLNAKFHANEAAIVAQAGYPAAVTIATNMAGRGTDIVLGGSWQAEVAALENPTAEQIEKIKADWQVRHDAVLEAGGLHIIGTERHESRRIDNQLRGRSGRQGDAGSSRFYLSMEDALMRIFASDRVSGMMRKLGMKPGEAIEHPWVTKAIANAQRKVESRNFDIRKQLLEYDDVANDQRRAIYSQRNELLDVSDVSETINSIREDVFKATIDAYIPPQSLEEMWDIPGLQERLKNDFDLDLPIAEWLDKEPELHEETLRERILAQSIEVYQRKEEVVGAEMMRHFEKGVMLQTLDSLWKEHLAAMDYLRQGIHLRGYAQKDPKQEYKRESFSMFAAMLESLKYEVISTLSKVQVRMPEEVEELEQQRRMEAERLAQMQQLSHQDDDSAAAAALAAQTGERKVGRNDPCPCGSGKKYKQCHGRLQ
Structure (SMILES),Percent Effect [1],Percent Effect [2],Percent Effect [3],Percent Effect [4],Percent Effect (Trypanosoma cruzi),Percent Effect [5],Percent Effect [6],Percent Effect (Homo sapiens),Percent Effect [7],Percent Effect [8],Percent Effect [9]
O=C(NCC(O)c1ccc(F)c(F)c1)c1cccnc1OCC(F)(F)F (configuration not stated),-4.25%,19.2%,10.1%,8.21%,7.94%,-2%,15.8%,5.47%,4.17%,16.1%,-4.84%
CC(C)Nc1nc(N2CCOCC2)nc2c1CN(CC(=O)N(C)C)CC2,-9.2%,0%,6.79%,-0.0149%,-0.591%,1.17%,-5.37%,15.8%,-1.06%,-3.85%,-5.05%
O=C(NCCCN1CCCC1)c1n[nH]c(=O)c2ccccc12,-2.88%,20.8%,0.621%,-1.51%,-10.7%,2.13%,5.74%,11.3%,6.8%,12.2%,-6.65%
COc1ccc(-n2cnnc2SCCC#N)cn1,-2.65%,8%,0.911%,11.1%,4.38%,18.2%,11.3%,-11.2%,6.01%,21%,-6.98%
CC(C)CCN1CN=C(NS(=O)(=O)c2ccc(F)cc2)NC1,-1.41%,6.67%,4.23%,1.92%,-1.38%,-9.33%,9.61%,-4.88%,5.29%,10.3%,-8.81%
Cc1noc(Cl)c1CC(=O)N1CCCC(n2cccn2)C1 (configuration not stated),-7.2%,15.8%,-1.76%,0.841%,-0.0934%,-3.96%,0.592%,-4.99%,10.3%,16.1%,1.45%
CCOC(=O)c1sc2ccsc2c1CNC(=O)C(C)(C)C#N,-2.65%,0%,8.08%,1.84%,1.76%,-5.73%,-5.57%,13.9%,5.94%,11%,14.5%
CCCNC(=O)NC(=O)CN(CC(C)O)c1ccccc1 (configuration not stated),-3.79%,10.4%,2.88%,-6.45%,6.95%,-0.632%,6.22%,-9.46%,5.71%,9.41%,2.09%
CCc1[nH]ncc1C(=O)N1CCCN(Cc2cnn(C)c2)CC1,0.347%,15.6%,6.03%,-6.37%,-0.0979%,5.68%,8%,21.9%,5.71%,18.8%,-17.9%
Cn1cccc1C(=O)N1CCN(CC2CC2)c2ncccc2C1,-6.82%,10.7%,-5.74%,2.72%,2.7%,-56.8%,7.18%,3.32%,1.04%,10%,-4.08%
CCN(CC)Cc1cn2c(n1)CN(C(=O)c1cnccn1)CC2,-2.54%,10.8%,3.85%,-1.54%,-3.62%,6.69%,19.9%,-5.71%,3.24%,7.69%,0.514%
O=c1c2sccc2nc2n1CCN(Cc1cccs1)CC2,-2.34%,12.2%,10.7%,1.3%,-0.395%,-1.16%,10.9%,12.6%,0%,11.7%,-12%
CN(C)c1cc2c(nn1)CCN(C(=O)C1CCc3ccccc31)C2 (configuration not stated),-6.92%,5.06%,-21.4%,3.81%,-0.283%,0.38%,-1.06%,15.8%,-5.42%,-8.86%,-2.71%
O=C(NS(=O)(=O)c1cc(Cl)sc1Cl)c1cccc2c1OCCO2,-8.74%,-11%,3.09%,-2.91%,-6.07%,-1.36%,13.5%,24.9%,-22.6%,-42.5%,-4.53%
CC(C(=O)N1CCN(c2cnccn2)CC1)n1cncn1 (configuration not stated),-0.0716%,1.27%,4.88%,1.64%,-4%,7.53%,8.23%,11.1%,3.12%,10.1%,-8.39%
O=C(NCC1CC1)[C@H]1C[C@@H]2CN(S(=O)(=O)Cc3ccccc3)C[C@H]1O2,-3.04%,10.7%,12.2%,-8.26%,-6.5%,2.56%,9.25%,12.3%,0%,1.28%,-3.45%
CCN1CC2(CC1=O)CN(C(=O)c1ccco1)CCN(C(=O)N(C)C)C2 (configuration not stated),-0.623%,5.48%,-1.36%,5.48%,-2.18%,-8.78%,12.6%,6.21%,6.25%,1.24%,-1.51%
CCS(=O)(=O)N1C[C@H]2C[C@H](C(=O)N(C)C)[C@@H](C1)O2,-1.35%,8%,9.37%,0.653%,-5.51%,3.03%,5.55%,5.25%,4.25%,6.41%,-3.75%
O=C(O)CC1CN(Cc2ccccc2)CCO1 (configuration not stated),-6.06%,5.41%,5.19%,-3.59%,-5.27%,2.08%,14.3%,6.89%,8.91%,8.54%,-5.29%
CCOc1cccc(CNc2ccccc2C(=O)OC)c1O,2.18%,6.67%,-9.62%,-4.44%,-4.32%,-10.7%,19%,21.5%,3.17%,7.69%,-13.3%
Cc1cccc(-n2cc(C(=O)N3CCCC(n4ccnc4)C3)nn2)c1 (configuration not stated),-3.01%,15.6%,7.1%,-13.5%,-5.58%,-3.16%,14.6%,21.7%,1.91%,11.8%,-17.4%
Cc1n[nH]c(C)c1C1COCCN1C(=O)Cc1cccc(F)c1 (configuration not stated),1.02%,-2.74%,2.69%,0.561%,-6.46%,2.73%,2.13%,-1.33%,-1.07%,-2.5%,-1.14%

# Source: ChEMBL document CHEMBL3988442, “University of Dundee, Small-Polar-MMV Screening Library” (2021)
